Assay results: PubChem BioAssay (NCATS)
Inconclusive results are not listed. Calls of active or inactive are those of the source. Unless noted, the call rests on the fitted dose curve; in most records, active means well fitted curve in either direction with a large enough effect (not every such curve was filed as active); inconclusive means small, poorly fitted or top-dose-only effect, or another doubt; inactive means flat fitted curve, though single readings scatter.

What was measured:
[1] = molecular target: Lysosomal acid glucosylceramidase (Homo sapiens) (UniProt P04062); experiment: Glucocerebrosidase-p2 (AID 348; in the data active means potency below about 10 µM; further: potency means the concentration at half of the fitted maximal effect); conditions: purified GBA, blue fluorogenic substrate, 40 min
Outline: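 Compounds titrated from 0.6 nM upwards against 0.2 nM enzyme in pH 5.9 citric acid/KH2PO4, taurocholate, tween-20; blue fluorogenic substrate 80 uM, 40 min room temperature, stopped and read Ex 365/Em 440 for AC50.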

[2] = AP1 Signaling Pathway (AID 357); conditions: ME-180 AP-1-bla reporter, EGF-induced, beta-lactamase ratio, 5 h; at 7.69 µM (top of the series) unless noted;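 further: ME-180 reporter cells stimulated with EGF at its EC50 level; on the % scale 0 is the no-effect control and ±100 the full control effect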
Outline: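 Modulation of EGF-driven AP-1 transcription was assessed with a beta-lactamase reporter in ME-180 cells. Compound and EC50 EGF were co-incubated 5 hours at 37 °C before 2.5-hour CCF4 loading at room temperature and dual-emission reading.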

[3] = molecular target: Cytochrome P450 1A2 (Homo sapiens) (UniProt P05177); experiment: p450-cyp1a2 (AID 410; calls by dose curve; further: potency means the concentration at half of the fitted maximal effect;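 on activity change, negative = inhibition: -100% = full effect of reference inhibitor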); conditions: recombinant CYP1A2, luciferin-ME demethylation, luminescence; series mostly up to 57 µM
Outline: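 Inhibition was calculated relative to 57 uM furafylline (full inhibition). The reaction used human CYP1A2 at 20nM with Luciferin-ME at its Km, 100uM, driven by an NADPH-regenerating system for 60 min at room temperature.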

[4] = NFAT Signaling Pathway (AID 444); conditions: Jurkat NFAT-bla M1, carbachol, beta-lactamase ratio, 5 h; at 7.69 µM (top of the series) unless noted;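 further: carbachol stimulus at about its EC50 of 1 µM final; on the % scale 0 is the no-effect control and ±100 the full control effect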
Outline: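 Jurkat cells carrying an NFAT-driven β-lactamase reporter and co-transfected muscarinic M1 receptor were treated with compound plus carbachol (1 uM final, an EC50 level) for 5 h at 37 °C. CCF4 loading followed for 1 h at RT; 460/530 nm ratio gave %activity.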

[5] = Stat Signaling Pathway (AID 446); conditions: ME-180 SIE beta-lactamase reporter, IL-6 stimulated, 5 h; at 7.69 µM (top of the series) unless noted;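 further: ME-180 cervical cancer cells given 40 pM IL-6 alongside compound; SIE-controlled beta-lactamase reporter measured as 460/530 nm FRET emission ratio; on the % scale 0 is the no-effect control and ±100 the full control effect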
Outline: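 IL-6/STAT signaling read in ME-180 cells via an SIE beta-lactamase reporter. Stimulus was 40 pM IL-6 (its AC50) for 5 hrs, so both activation and inhibition register.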

[6] = molecular target: Glucocorticoid receptor (Homo sapiens) (UniProt P04150); experiment: GR-EFC Redistribution (AID 451; calls by dose curve; further: potency means the concentration at half of the fitted maximal effect); conditions: CHO-K1 GR-EFC translocation, beta-gal luminescence, 2 h
Outline: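 CHO-K1 cells stably expressing nuclear-localized β-gal enzyme acceptor and GR fused C-terminally to the enzyme donor fragment; ligand-driven nuclear translocation restores β-gal by complementation. Compounds titrated up to 46 uM final, 2 h at 37 °C; luminescence read.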

[7] = molecular target: Mitogen-activated protein kinase 10 (Mus musculus) (UniProt Q61831); experiment: JNK3 AlphaScreen Assay (AID 530); conditions: JNK3 lysate, c-Jun phosphorylation; series mostly up to 57.1 µM;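 further: kinase came from lysate of stimulated human HepG2 cells; signal reports phosphorylation of biotinylated GST-cJun 1-79 at Ser73 with 10 µM ATP; on the % scale 0 is the no-effect control and ±100 the full control effect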
Outline: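 JNK3 came from HepG2 lysates pre-activated with IL-1beta and TNF-alpha and phosphorylated biotinylated GST-cJun (1-79) at 10 uM ATP, pH 7.6, room temperature. Compounds were titrated. AlphaScreen signal used anti-phospho-cJun (Ser73) antibody.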

[8] = molecular target: 3',5'-cyclic-AMP phosphodiesterase 4B (Homo sapiens) (UniProt Q07343); experiment: qHTS Assay for Inhibitors of PDE-IV (AID 607; active means well fitted activation curve with a large enough effect in the main read-out, with a control signal flat, not every such curve was filed as active; further: % of control where 0% means no effect); conditions: HEK293 ACTOne CNG channel cells, membrane potential fluorescence; series mostly up to 22.9 µM
Outline: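 Live HEK293 cells with a modified cyclic nucleotide-gated (CNG) channel report intracellular cAMP via membrane-potential dye fluorescence (ex 535/em 590 nm). Endogenous PDE-IV was targeted. Compounds were tested at up to 22.9 uM final; RO 20-1724 100 uM served as control.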

[9] = molecular target: Cytochrome P450 3A4 (Homo sapiens) (UniProt P08684); experiment: qHTS Assay for Inhibitors and Substrates of Cytochrome P450 3A4 (AID 884; active means well fitted curve in the direction sought with a large enough effect; an effect the other way counts as inactive or inconclusive; further: nearly all actives have a fitted effect of over 50% in size; further: potency means the concentration at half of the fitted maximal effect); conditions: recombinant CYP3A4, Luciferin-PPXE luminescence; series mostly up to 57.1 µM
Outline: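 20 nM human CYP3A4 with 25 uM Luciferin-PPXE (at KM) in 200 mM KPO4, preincubated 10 min with compound; NADPH regeneration started a 60 min RT reaction. Luciferin detected by luminescence, normalized to 57 uM ketoconazole as full inhibition.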

[10] = molecular target: Cytochrome P450 3A4 (Homo sapiens) (UniProt P08684); experiment: qHTS Assay for Activators of Cytochrome P450 3A4 (AID 885; active means well fitted curve in the direction sought with a large enough effect; an effect the other way counts as inactive or inconclusive; further: nearly all actives have a fitted effect of over 65% in size; further: potency means the concentration at half of the fitted maximal effect); conditions: recombinant CYP3A4, Luciferin-PPXE luminescence, 60 min; series mostly up to 57.1 µM
Outline: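 Quantitative HTS format: compounds preincubated with 20nM human CYP3A4 and Luciferin-PPXE substrate at KM, reaction started by NADPH regeneration, stopped after 60 min, luciferase luminescence read 20 min later.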

[11] = qHTS Assay for Lipid Storage Modulators (AID 1519; calls by dose curve); conditions: Drosophila S3 cells, BODIPY lipid droplet/cell ratio, laser cytometry, cells loaded with oleic acid; for activity change, negative = inhibition: at 57.5 µM (top of the series)
Outline: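 Cells seeded at 5,000 per well were treated with compounds over a concentration series and loaded with oleic acid (400 uM, as added). Lipid droplet fluorescence (488 nm excitation, 500-530 nm channel) was read by laser-scanning cytometry and normalized to 20 uM Triacsin C.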

[12] = Primary qHTS for small molecule stabilizers of the endoplasmic reticulum resident proteome: Secreted ER Calcium Modulated Protein (SERCaMP) assay (AID 1508630; active means well fitted curve in the direction sought with a large enough effect; an effect the other way counts as inactive or inconclusive; further: on the % scale 0 is the no-effect control and ±100 the full control effect); conditions: SH-SY5Y GLuc-SERCaMP (Gaussia luciferase released on ER calcium loss) secretion, thapsigargin, luminescence; series mostly up to 38.4 µM
Outline: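 GLuc-SERCaMP-expressing SH-SY5Y cells, pretreated 16 h with compound, are challenged with thapsigargin to empty ER calcium stores; after 4 h, coelenterazine is added directly to the medium and luminescence is imaged.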

[13] = qHTS Assay for Identification of Small Molecule Agonists for Hypoxia Response Element Signaling Pathway (AID 914; active means well fitted activation curve with a large enough effect in the signal ratio, with a control signal flat, not every such curve was filed as active; the % refers to the signal ratio; further: % of control where 0% means no effect); conditions: ME-180 (cervical carcinoma) HRE-bla reporter, beta-lactamase ratio, CoCl2, 17 h; activation: stronger effect = higher value
Outline: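 AC50 values come from titration-series %Activity, taken as the 460/530nm ratio of CCF4 fluorescence (excitation 405nm). CellSensor HRE-bla ME-180 cells were treated 17 hours at 37 C with compound plus an EC50 level of CoCl2.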

[14] = molecular target: Cytochrome P450 2D6 (Homo sapiens) (UniProt P10635); experiment: qHTS Assay for Inhibitors and Substrates of Cytochrome P450 2D6 (AID 891; active means well fitted curve in the direction sought with a large enough effect; an effect the other way counts as inactive or inconclusive; further: potency means the concentration at half of the fitted maximal effect; nearly all actives have a fitted effect of over 60% in size); conditions: recombinant CYP2D6, luciferin-ME EGE luminescence; series mostly up to 57.1 µM
Outline: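 Human CYP2D6 (5 nM) with 30 uM Luciferin-ME EGE (at Km) in 100 mM KPO4, compound preincubated 10 min, then NADPH regeneration system for 60 min at room temperature. Luciferin read by luminescence; normalized to 1.43 uM quinidine.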

[15] = measured here: cell count channel max response
[16] = measured here: lipid channel max response

Cytochrome P450 1A2 (Homo sapiens), sequence (P05177 whole entry, looked up): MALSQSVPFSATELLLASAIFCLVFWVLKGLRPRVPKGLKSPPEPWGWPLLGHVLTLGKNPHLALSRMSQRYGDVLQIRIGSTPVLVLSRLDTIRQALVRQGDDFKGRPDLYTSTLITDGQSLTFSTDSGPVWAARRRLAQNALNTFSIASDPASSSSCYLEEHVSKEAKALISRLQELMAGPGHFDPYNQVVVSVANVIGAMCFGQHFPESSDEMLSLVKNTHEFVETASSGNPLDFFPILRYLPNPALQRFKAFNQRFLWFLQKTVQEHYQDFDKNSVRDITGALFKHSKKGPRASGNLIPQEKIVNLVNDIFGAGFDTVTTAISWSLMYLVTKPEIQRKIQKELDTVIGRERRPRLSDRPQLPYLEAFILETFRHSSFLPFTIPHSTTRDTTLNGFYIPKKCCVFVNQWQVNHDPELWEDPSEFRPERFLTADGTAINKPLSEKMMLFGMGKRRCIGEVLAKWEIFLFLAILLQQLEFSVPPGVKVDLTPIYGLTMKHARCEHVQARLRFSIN
Glucocorticoid receptor (Homo sapiens), sequence (P04150 whole entry, looked up, the tested form may be a part): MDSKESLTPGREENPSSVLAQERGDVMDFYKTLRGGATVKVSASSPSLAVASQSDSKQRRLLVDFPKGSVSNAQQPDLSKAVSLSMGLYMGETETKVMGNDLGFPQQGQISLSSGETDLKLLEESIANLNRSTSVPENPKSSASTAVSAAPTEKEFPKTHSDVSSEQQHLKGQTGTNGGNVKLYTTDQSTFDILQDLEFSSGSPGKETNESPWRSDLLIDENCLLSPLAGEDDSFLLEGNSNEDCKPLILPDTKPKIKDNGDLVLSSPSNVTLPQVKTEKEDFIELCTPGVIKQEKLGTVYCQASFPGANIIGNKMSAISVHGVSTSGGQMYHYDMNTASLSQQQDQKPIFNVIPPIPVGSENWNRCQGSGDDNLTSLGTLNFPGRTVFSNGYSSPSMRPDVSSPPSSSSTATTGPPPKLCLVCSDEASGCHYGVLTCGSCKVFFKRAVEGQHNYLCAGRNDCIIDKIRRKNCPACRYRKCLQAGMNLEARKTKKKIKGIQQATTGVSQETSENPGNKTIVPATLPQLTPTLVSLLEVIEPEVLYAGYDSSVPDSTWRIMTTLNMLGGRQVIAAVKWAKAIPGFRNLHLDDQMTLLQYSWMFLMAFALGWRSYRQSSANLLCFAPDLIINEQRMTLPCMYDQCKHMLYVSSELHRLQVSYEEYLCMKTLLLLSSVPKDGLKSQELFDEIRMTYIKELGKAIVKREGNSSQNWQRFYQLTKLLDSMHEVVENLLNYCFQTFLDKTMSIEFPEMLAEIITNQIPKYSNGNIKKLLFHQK
Lysosomal acid glucosylceramidase (Homo sapiens), sequence (P04062 whole entry, looked up): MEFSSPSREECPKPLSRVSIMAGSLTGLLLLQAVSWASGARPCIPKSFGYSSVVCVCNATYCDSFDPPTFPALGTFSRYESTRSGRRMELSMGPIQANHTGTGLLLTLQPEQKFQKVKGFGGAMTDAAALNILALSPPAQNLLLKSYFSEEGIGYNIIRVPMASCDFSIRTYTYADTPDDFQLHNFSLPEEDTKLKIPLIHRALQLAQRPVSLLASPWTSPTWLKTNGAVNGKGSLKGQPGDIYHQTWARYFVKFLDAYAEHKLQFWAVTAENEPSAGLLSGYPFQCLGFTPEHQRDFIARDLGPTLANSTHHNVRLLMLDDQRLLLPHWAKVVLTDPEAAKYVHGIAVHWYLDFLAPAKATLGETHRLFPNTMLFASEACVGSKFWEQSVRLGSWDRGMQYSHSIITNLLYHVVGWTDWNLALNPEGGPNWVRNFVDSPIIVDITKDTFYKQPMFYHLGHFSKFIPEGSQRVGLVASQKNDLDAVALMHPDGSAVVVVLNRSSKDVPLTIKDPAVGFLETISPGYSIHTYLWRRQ
3',5'-cyclic-AMP phosphodiesterase 4B (Homo sapiens), sequence (Q07343 whole entry, looked up): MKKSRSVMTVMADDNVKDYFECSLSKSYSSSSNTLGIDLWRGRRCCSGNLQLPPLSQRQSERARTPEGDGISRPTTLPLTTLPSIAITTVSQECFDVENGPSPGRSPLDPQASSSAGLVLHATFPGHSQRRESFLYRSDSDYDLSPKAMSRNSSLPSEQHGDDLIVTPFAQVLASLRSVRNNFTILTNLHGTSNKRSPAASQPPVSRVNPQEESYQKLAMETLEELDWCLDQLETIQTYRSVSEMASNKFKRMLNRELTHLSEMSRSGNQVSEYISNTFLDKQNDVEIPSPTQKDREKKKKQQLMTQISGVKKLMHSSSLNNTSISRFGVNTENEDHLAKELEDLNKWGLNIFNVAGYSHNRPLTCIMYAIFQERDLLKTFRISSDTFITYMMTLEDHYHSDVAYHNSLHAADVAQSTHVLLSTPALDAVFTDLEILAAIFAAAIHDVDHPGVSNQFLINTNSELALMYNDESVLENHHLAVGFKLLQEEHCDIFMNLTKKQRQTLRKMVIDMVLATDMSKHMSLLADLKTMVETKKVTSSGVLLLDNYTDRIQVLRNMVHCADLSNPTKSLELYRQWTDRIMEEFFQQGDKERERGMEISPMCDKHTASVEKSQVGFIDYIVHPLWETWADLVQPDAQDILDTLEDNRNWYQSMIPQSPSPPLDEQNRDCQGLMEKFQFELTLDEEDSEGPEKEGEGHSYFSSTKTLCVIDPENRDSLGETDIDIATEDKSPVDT
Cytochrome P450 3A4 (Homo sapiens), sequence (P08684 whole entry, looked up): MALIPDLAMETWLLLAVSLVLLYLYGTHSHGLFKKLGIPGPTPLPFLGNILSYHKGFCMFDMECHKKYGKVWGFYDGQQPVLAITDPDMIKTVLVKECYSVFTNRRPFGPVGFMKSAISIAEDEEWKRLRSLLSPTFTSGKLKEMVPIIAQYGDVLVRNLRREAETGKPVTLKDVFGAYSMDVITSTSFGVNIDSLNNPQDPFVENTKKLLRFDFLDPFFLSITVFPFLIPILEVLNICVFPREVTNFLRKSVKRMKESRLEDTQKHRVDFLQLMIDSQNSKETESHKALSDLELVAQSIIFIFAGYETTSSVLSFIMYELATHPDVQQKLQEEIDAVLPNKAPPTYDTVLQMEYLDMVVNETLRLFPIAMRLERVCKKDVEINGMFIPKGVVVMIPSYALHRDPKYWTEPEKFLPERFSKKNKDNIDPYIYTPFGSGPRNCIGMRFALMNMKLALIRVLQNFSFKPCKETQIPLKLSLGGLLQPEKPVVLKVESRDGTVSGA
Cytochrome P450 2D6 (Homo sapiens), sequence (P10635 whole entry, looked up): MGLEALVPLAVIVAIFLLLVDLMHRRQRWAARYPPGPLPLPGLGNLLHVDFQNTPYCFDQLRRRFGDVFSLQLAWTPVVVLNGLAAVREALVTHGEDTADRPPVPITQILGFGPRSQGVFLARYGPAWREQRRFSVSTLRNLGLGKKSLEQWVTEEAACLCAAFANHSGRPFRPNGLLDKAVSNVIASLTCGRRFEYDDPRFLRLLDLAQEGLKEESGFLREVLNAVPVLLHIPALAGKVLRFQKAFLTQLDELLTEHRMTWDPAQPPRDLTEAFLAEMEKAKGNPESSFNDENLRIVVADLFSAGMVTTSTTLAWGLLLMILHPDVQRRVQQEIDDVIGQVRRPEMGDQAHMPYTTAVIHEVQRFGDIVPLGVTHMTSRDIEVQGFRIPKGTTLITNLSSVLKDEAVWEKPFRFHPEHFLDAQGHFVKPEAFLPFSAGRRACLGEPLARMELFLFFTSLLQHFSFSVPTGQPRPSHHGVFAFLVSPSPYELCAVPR

| SMILES | Potency [1] | activity change, negative = inhibition [2] | Potency [3] | activity change, negative = inhibition [4] | activity, negative = inhibition [5] | Potency [6] | outcome [7] | Potency [8] | Potency [9] | Potency [10] | activity change, negative = inhibition [11] | max response [11, 15] [%] | max response [11, 16] [%] | Potency [12] | activation [13] | Potency [14] |
| --- | --- | --- | --- | --- | --- | --- | --- | --- | --- | --- | --- | --- | --- | --- | --- | --- |
| O=C(c1cnccn1)N1CCC2(CCCN(c3ccccc3)C2)CC1 | > 11.4 µM (inactive) | 13.8% (inactive) | inactive | 5.12% (inactive) | -11.6% (inactive) | > 46 µM (inactive) | inactive | inactive | 1.58 µM (active) | inactive | 4.73% (inactive) | 21.1 | 29.2 | inactive |  |  |
| O=C(Nc1ccccc1)N1CCC2(CC1)CCN(C(=O)c1csnn1)CC2 | > 11.4 µM (inactive) | -1.74% (inactive) | inactive | 11.2% (inactive) | -9.72% (inactive) | > 46 µM (inactive) | inactive | inactive |  |  | 4.48% (inactive) | 16.6 | 23.2 | inactive |  |  |
| CC(=O)N1CCC[C@@]2(CCN(Cc3ccccc3)C2)C1 | > 11.4 µM (inactive) | -2.69% (inactive) | inactive | 17.1% (inactive) | -3.06% (inactive) | > 46 µM (inactive) | inactive | inactive |  | inactive | 6.41% (inactive) | 8.55 | 16.4 | inactive |  |  |
| CC(C)NC(=O)N1CCCC2(CCN(C(=O)c3ccncc3)CC2)C1 | > 11.4 µM (inactive) | -8.19% (inactive) | inactive | 8.27% (inactive) | -5.11% (inactive) | > 46 µM (inactive) | inactive | inactive |  | inactive | 3.7% (inactive) | 13.8 | 22 | inactive |  |  |
| CN1CCCC2(CCN(C(=O)c3cnccn3)CC2)C1 | > 11.4 µM (inactive) | -9.74% (inactive) | inactive | -25% (inactive) | 3.76% (inactive) | > 46 µM (inactive) | inactive | inactive |  | inactive | -0.798% (inactive) | 2.95 | 3.48 | inactive |  |  |
| O=C(Oc1ccccc1)N1CCC2(CC1)CCN(c1ncccn1)CC2 | > 11.4 µM (inactive) | 3.96% (inactive) | inactive | -8.96% (inactive) | -1.88% (inactive) | > 46 µM (inactive) | inactive | inactive | inactive | 6.31 µM (active) | 2.83% (inactive) | -3.54 | 1.32 | inactive | 2.8% (inactive) |  |
| CS(=O)(=O)N1CCC[C@@]2(CCN(C(=O)Nc3cccc(F)c3)C2)C1 | > 11.4 µM (inactive) | -7.6% (inactive) | inactive | 16.7% (inactive) | -3.89% (inactive) | > 46 µM (inactive) | inactive | inactive |  | inactive | 1.83% (inactive) | 1.7 | 6.37 | inactive |  |  |
| CC(C)NC(=O)N1CCC2(CC1)CCN(C(=O)c1ccncc1)CC2 | > 11.4 µM (inactive) | -7.19% (inactive) | inactive | 1.59% (inactive) | -8.96% (inactive) | > 46 µM (inactive) | inactive | inactive |  | inactive | -0.818% (inactive) | 9.1 | 9.91 | inactive |  |  |
| O=C(c1cnccn1)N1CCC2(CC1)CCN(C(c1ccccc1)c1ccccc1)CC2 | > 11.4 µM (inactive) | 8.38% (inactive) | 10 µM (active) | -20.1% (inactive) | 6.95% (inactive) | > 46 µM (inactive) | inactive | inactive | inactive | 3.16 µM (active) | 1.71% (inactive) | 1.55 | 5.2 | inactive |  | 3.98 µM (active) |
| O=C(Oc1ccccc1)N1CCC2(CC1)CCN(c1ccccc1)CC2 | > 11.4 µM (inactive) | 20.6% (inactive) | inactive | -26.1% (inactive) | -1.28% (inactive) | > 46 µM (inactive) | inactive | inactive | inactive | 3.16 µM (active) | -1.08% (inactive) | -1.11 | -1.37 | inactive |  |  |
| COC(=O)N1CCC2(CC1)CN(C(c1ccccc1)c1ccccc1)C2 | > 11.4 µM (inactive) | 3.69% (inactive) | inactive | -16.9% (inactive) | 5.28% (inactive) | > 46 µM (inactive) | inactive | inactive | inactive | 0.794 µM (active) | -2.77% (inactive) | 5.36 | 5.91 | inactive |  | 0.794 µM (active) |
| COC(=O)N1CCC2(CCCN(C(=O)Nc3cccc(F)c3)C2)CC1 | > 11.4 µM (inactive) | -3.15% (inactive) | inactive | -20.9% (inactive) | -5.21% (inactive) | > 46 µM (inactive) | inactive | inactive |  | inactive | -17.4% (inactive) | -0.146 | -17.1 | inactive |  |  |
| Cn1cccc1C(=O)N1CCC2(CC1)CCN(c1ccc(-c3ccccc3)cc1)CC2 | > 11.4 µM (inactive) | -19.9% (inactive) | 20 µM (active) | 11.4% (inactive) | -10.4% (inactive) | > 46 µM (inactive) | inactive | inactive | inactive | 15.8 µM (active) | -6.03% (inactive) | -2.01 | -7.47 | inactive |  |  |
